According to PubChem BioAssay (Tox21):
“And” between values parts separate entries of the source, which are not always exact repeats. Identical values can stand only once. Inconclusive results are not listed. Where a structure was tested more than once in an assay, its records may differ in their call. The source made the active and inactive calls. Unless noted, calls follow the shape of the full dose curve. Peptide text beside a SMILES is read from it.

Columns and labels:
[1] = Nuclear factor erythroid 2-related factor 2/antioxidant responsive element (Nrf2/ARE) small molecule agonists: qHTS cell viability counter screen in human keratinocytes (AID 1919968; active = well fitted curve in the direction sought with a large enough effect in the repeat runs; an effect the other way counts as inactive or inconclusive; also: nearly all actives have a fitted effect of over 55% in size; also: potency is read from the fitted curve at half-maximal effect)
In short: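 Parallel cytotoxicity read: KeratinoSens HaCaT cells, compound treatment 23 h, viability by CellTiter-Fluor fluorescence 1 h post-reagent.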

[2] = Nuclear factor erythroid 2-related factor 2/antioxidant responsive element (Nrf2/ARE) small molecule agonists: luciferase reporter gene qHTS assay in human keratinocytes (AID 1919969); also: nearly all actives have a fitted effect of over 35% in size; also: potency is read from the fitted curve at half-maximal effect
[3] = target: Gonadotropin-releasing hormone receptor (Homo sapiens) (UniProt P30968); assay: Human gonadotropin-releasing hormone receptor (GnRHR) small molecule agonists, calcium flux assay in GnRHR-HEK293 cells (AID 1920063); also: nearly all actives have a fitted effect of over 35% in size
Chain of Gonadotropin-releasing hormone receptor (Homo sapiens) (P30968 whole entry, looked up): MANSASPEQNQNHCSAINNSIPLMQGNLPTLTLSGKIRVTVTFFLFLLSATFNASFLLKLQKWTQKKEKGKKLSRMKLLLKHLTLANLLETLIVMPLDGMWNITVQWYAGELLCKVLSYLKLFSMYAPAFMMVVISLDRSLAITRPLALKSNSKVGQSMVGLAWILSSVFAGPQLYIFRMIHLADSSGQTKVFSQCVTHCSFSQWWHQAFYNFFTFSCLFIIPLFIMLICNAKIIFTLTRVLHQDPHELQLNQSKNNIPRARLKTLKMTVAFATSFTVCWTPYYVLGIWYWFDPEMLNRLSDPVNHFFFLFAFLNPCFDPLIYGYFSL
In short: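 Calcium flux, agonist mode, human GnRHR stably integrated in HEK293; dye 1 h at 37 C before compound; Ex/Em=480/540 kinetic read, 3 min; 15 concentrations, triplicate.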

[4] = target: KiSS-1 receptor (Homo sapiens) (UniProt Q969F8); assay: Human kisspeptin (KISS1R) small molecule agonists, calcium flux assay in KISS1R-HEK293 cells (AID 1920064; active = well fitted curve in the direction sought with a large enough effect in the repeat runs; an effect the other way counts as inactive or inconclusive)
Chain of KiSS-1 receptor (Homo sapiens) (Q969F8 whole entry, looked up): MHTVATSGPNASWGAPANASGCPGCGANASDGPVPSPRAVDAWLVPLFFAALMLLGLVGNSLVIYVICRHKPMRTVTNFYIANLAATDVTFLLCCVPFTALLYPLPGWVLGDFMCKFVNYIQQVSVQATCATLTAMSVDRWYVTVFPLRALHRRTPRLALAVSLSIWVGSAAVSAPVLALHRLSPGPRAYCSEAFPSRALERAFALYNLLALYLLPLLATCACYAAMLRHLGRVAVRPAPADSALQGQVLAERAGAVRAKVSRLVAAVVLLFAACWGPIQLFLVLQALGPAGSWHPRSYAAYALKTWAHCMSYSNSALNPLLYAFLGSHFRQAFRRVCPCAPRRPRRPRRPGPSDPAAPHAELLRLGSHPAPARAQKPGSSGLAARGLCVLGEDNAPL
In short: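 Triplicate 15-concentration series were applied to dye-loaded human KISS1R HEK293 cells, and agonist-evoked calcium fluorescence was captured for 3 min.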

[5] = G protein-coupled receptor (GPCR) small molecule agonists, calcium flux assay: HEK293 wild type cell line counter screen (AID 1920065)
In short: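 Non-specific calcium responders were flagged by adding DMSO-dissolved compounds to dye-loaded cells and reading 480/540 nm fluorescence each second for 3 min; ATP served as positive control.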

[6] = p53 small molecule agonists, cell-based qHTS assay with human liver microsomes (AID 1963577)
In short: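 p53RE-bla cells, 4,000/well, compound added after 5 h, with human liver microsomes 0.5 mg/mL and NADPH 0.5 mg/mL final; 16 h at 37 C, then LiveBLAzer 2 h RT, fluorescence.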

[7] = p53 small molecule agonists, cell-based qHTS assay with rat liver microsomes (AID 1963578)
In short: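 p53RE-bla cells, 4,000/well, pre-incubated 5 h, then given compounds plus rat liver microsomes (0.5 mg/mL final) and NADPH (0.5 mg/mL final). Incubation 16 h at 37 C; beta-lactamase reporter read by LiveBLAzer fluorescence after 2 h at room temperature.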

[8] = p53 small molecule agonists, cell-based qHTS assay with human liver microsomes: qHTS cell viability counter screen (AID 1963579); also: nearly all actives have a fitted effect of over 45% in size
In short: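 p53RE-bla cells, 4,000/well, dosed 5 hours after plating, with human liver microsomes (0.5 mg/mL final) plus NADPH (0.5 mg/mL final), 16 hours at 37 C. Viability read as CellTiter-Glo luminescence after 30 min at room temperature.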

[9] = p53 small molecule agonists, cell-based qHTS assay with rat liver microsomes: qHTS cell viability counter screen (AID 1963580); also: nearly all actives have a fitted effect of over 45% in size
In short: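 Luminescent ATP readout (CellTiter-Glo, 30 min at room temperature) reports viability of p53RE-bla HCT-116 cells after 16 h at 37 C with test compounds under metabolic activation by rat liver microsomes and NADPH at 0.5 mg/mL final each.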

[10] = p53 small molecule agonists, cell-based qHTS assay: qHTS cell viability counter screen (AID 1963581); also: nearly all actives have a fitted effect of over 45% in size
In short: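 Multiplexed with the reporter read, a CellTiter-Glo step (30 min, room temperature) gauges ATP-based viability of HCT-116 p53RE-bla cells after 16 h compound incubation at 37 C.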

[11] = p53 small molecule agonists, cell-based qHTS assay (AID 1963582; active = well fitted activation curve with a large enough effect in the signal ratio in the repeat runs, not every such curve was filed as active; the % refers to the signal ratio)
In short: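 Beta-lactamase reporter cells (p53RE-bla) treated with compounds for 16 h at 37 C; FRET substrate, 2 h, room temperature; fluorescence intensity.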

[12] = target: 5-hydroxytryptamine receptor 2A (Homo sapiens) (UniProt P28223); assay: 5-hydroxytryptamine receptor 2A (HTR2A) small molecule antagonists, cell-based qHTS assay (AID 1963586); also: nearly all actives have a fitted effect of over 45% in size; also: potency is read from the fitted curve at half-maximal effect
Chain of 5-hydroxytryptamine receptor 2A (Homo sapiens) (P28223 whole entry, looked up): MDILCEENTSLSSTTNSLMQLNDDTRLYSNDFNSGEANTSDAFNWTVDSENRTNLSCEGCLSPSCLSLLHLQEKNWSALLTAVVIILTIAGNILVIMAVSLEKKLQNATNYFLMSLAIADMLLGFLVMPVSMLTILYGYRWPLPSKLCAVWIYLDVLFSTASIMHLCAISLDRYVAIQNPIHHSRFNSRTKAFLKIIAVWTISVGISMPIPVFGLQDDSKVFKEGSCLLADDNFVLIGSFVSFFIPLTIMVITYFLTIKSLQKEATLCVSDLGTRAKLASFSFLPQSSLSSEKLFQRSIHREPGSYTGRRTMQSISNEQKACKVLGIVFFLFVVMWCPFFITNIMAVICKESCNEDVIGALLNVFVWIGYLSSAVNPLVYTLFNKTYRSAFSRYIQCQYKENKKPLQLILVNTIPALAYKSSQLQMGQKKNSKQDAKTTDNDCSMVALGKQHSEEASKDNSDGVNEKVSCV
In short: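 CHO cells stably expressing human HTR2A were plated for 18 h at 37 C, then loaded with calcium dye for 1 h. Compounds were preincubated 5 min at room temperature before DOI (4 nM solution) was added. Kinetic fluorescence was read for 3 min.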

[13] = target: 5-hydroxytryptamine receptor 2A (Homo sapiens) (UniProt P28223); assay: 5-hydroxytryptamine receptor 2A (HTR2A) small molecule agonists, cell-based qHTS assay (AID 1963587); also: nearly all actives have a fitted effect of over 30% in size; also: potency is read from the fitted curve at half-maximal effect
In short: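 HTR2A-CHO cells, plated 18 h at 37 C/5% CO2, dye-loaded 1 h at 37 C; compounds in DMSO added by pin tool (agonist mode). Intracellular calcium flux read as kinetic fluorescence on FDSS over 2 min at 1 s intervals.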

[14] = target: Muscarinic acetylcholine receptor M1 (Homo sapiens) (UniProt P11229); assay: Cholinergic receptor muscarinic 1 (CHRM1) small molecule agonists, cell-based qHTS assay (AID 1963589); also: nearly all actives have a fitted effect of over 35% in size
Chain of Muscarinic acetylcholine receptor M1 (Homo sapiens) (P11229 whole entry, looked up): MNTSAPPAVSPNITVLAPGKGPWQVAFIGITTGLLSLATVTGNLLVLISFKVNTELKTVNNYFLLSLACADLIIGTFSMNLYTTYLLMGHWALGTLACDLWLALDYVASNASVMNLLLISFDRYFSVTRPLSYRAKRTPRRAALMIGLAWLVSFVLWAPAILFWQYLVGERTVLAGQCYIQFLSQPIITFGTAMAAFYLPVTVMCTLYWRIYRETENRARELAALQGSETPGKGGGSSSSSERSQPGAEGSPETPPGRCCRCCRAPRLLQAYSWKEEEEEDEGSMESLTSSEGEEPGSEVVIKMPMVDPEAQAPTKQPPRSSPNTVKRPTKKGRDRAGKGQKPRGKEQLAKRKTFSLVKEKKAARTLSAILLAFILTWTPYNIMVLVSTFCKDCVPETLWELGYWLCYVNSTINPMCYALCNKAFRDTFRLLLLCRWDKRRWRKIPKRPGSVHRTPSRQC
In short: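 qHTS, 15-point titration, 3 independent runs: compounds pin-transferred onto dye-loaded CHRM1-CHO cells (human M1), calcium fluorescence followed every second to detect agonism.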

[15] = cAMP Responsive Elements (CRE) small molecule agonists, cell-based qHTS assay (AID 1963590)
In short: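 Quantitative HTS for CRE agonists: HEK 293T CRE-bla cells, overnight plating, 3 h compound incubation at 37 C/5% CO2, then 2 h room-temperature LiveBLAzer B/G FRET substrate loading.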

[16] = target: Beta-2 adrenergic receptor (Homo sapiens) (UniProt P07550); assay: Adrenergic beta2 receptor (ADRB2) small molecule antagonists, cell-based qHTS assay (AID 1963592); also: series mostly up to about 92 µM; nearly all actives have a fitted effect of over 50% in size
Chain of Beta-2 adrenergic receptor (Homo sapiens) (P07550 whole entry, looked up): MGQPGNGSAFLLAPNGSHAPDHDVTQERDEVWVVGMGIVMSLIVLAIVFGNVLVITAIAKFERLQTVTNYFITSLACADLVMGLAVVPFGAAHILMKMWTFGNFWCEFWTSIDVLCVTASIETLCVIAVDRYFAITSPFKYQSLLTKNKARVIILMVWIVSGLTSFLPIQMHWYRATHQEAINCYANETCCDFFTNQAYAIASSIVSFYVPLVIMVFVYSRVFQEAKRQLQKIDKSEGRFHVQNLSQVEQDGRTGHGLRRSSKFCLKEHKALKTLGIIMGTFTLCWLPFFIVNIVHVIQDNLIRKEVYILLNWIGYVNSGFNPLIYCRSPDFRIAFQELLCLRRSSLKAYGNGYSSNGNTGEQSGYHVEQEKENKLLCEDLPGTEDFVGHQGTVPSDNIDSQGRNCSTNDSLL
In short: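 Assay format: CHO-ADRB2 cells, 18-20hr seeding at 37C/5% CO2, then compound plus 1nM isoproterenol agonist mix for 0.5hr RT. Homogeneous time-resolved fluorescence cAMP detection after 1hr, expressed as 665/615 nm ratio.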

[17] = target: Beta-2 adrenergic receptor (Homo sapiens) (UniProt P07550); assay: Adrenergic beta2 receptor (ADRB2) small molecule agonists, cell-based qHTS assay (AID 1963593);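 also: CHO cells stably overexpressing human ADRB2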
In short: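 CHO cells stably over-expressing ADRB2 were plated overnight at 37C, then dosed with compounds plus a stimulation mix containing 100uM IBMX and 25uM Ro-20-1724 for 0.5hr at room temperature. cAMP was measured by HTRF competition, 1hr.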

[18] = target: D(2) dopamine receptor (Homo sapiens) (UniProt P14416); assay: Dopamine D2 receptor (DRD2) small molecule agonists, cell-based qHTS assay (AID 1963594); also: nearly all actives have a fitted effect of over 35% in size
Chain of D(2) dopamine receptor (Homo sapiens) (P14416 whole entry, looked up): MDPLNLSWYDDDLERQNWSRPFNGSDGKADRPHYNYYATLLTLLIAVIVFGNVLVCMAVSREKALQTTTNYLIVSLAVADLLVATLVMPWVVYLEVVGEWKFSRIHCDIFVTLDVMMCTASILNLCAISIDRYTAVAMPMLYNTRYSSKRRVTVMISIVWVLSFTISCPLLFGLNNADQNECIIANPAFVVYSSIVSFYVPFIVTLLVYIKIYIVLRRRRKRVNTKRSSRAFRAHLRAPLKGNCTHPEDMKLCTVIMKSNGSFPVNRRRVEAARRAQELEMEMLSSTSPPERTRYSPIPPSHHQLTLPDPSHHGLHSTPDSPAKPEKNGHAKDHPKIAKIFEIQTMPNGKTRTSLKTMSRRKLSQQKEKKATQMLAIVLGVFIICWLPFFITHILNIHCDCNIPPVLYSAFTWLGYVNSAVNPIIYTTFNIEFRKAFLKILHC
In short: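 HEK293 cells stably expressing DRD2 were cultured 24 h at 37 C, then given Ro20-1724 (0.1 mM final) and compounds for 10 min at room temperature. NKH477 (200nM) was then added for 30 min. cAMP was read by HTRF.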

[19] = target: D(2) dopamine receptor (Homo sapiens) (UniProt P14416); assay: Dopamine D2 receptor (DRD2) small molecule antagonists, cell-based qHTS assay (AID 1963595; active = well fitted inhibition curve with a large enough effect in the signal ratio in the repeat runs, with a control signal flat; the % refers to the signal ratio)
In short: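 Antagonism was scored as restored cAMP in HEK293-DRD2 cells. These cells were stimulated with 200 nM NKH477 and 12 nM quinpirole for 30 min at room temperature, in the presence of 0.1 mM Ro20-1724.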

[20] = cAMP Responsive Elements (CRE) small molecule antagonists, cell-based qHTS assay (AID 1963591; active = well fitted inhibition curve with a large enough effect in the signal ratio in the repeat runs, not every such curve was filed as active; the % refers to the signal ratio)
In short: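 Fluorescence intensity from cleaved LiveBLAzer B/G substrate (2 h, room temperature) quantified CRE-bla activity in HEK 293T cells exposed 3 h to compound with 0.25 uM final NKH477.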

Measured: Potency

CCOC(=O)C1OC1c1ccccc1 (centres undefined)
not listed: [20]
inactive: all other assays above

COc1ccc(C(=O)c2ccccc2)c(O)c1
inactive and 54.5 µM (active): [2]
not listed: [15] | [16]
inactive: all other assays above

NCCNc1cccc2ccccc12
54.4 µM (active) and inactive: [1]
active: [12] 2.9 nM | [13] 389 nM and 1.2 nM and 19 nM
not listed: [16] | [17]
inactive: all other assays above

C=CN1CCCC1=O
not listed: [16] | [17] | [18]
inactive: all other assays above

CCCCCC/C=C/CCCCCCCC(=O)O
not listed: [18] | [20]
inactive: all other assays above

CC(CCl)OP(=O)(OC(C)CCl)OC(C)CCl (centres undefined)
not listed: [19] | [20]
inactive: all other assays above

CCCCCCCCCC(=O)O
not listed: [15] | [17] | [19]
inactive: all other assays above

NCCCCCCN
not listed: [14]
inactive: all other assays above

O=C(O)CCCCC(=O)O
not listed: [14] | [20]
inactive: all other assays above

Brc1ccc(Oc2ccc(Br)cc2)cc1
inactive: all assays above

OCc1ccc(Cl)cc1Cl
not listed: [12]
inactive: all other assays above

CC(=O)OCC(=O)[C@@]12N=C(C)O[C@@H]1C[C@H]1[C@@H]3CCC4=CC(=O)C=C[C@]4(C)[C@H]3[C@@H](O)C[C@@]12C
not listed: [17]
inactive: all other assays above

CCCOC(=O)NCCCN(C)C
not listed: [12]
inactive: all other assays above

CC/C=C(\C(=O)N[C@@H]1C(=O)N2C(C(=O)OCOC(=O)C(C)(C)C)=C(COC(N)=O)CS[C@H]12)c1csc(N)n1
inactive and 29.8 µM (active): [2]
not listed: [13]
inactive: all other assays above

CN(C)CCOC(=O)COc1ccc(Cl)cc1
not listed: [14] | [15] | [20]
inactive: all other assays above

Nc1ccc(C(=O)O)cc1
not listed: [17]
inactive: all other assays above

CC(C)(CO)COC(=O)C(C)(C)CO
not listed: [14] | [15] | [17]
inactive: all other assays above

CC(C)CC(=O)CC(C)CC(C)C (centres undefined)
not listed: [17]
inactive: all other assays above

CC(C)(CO)CO
not listed: [14] | [16] | [17]
inactive: all other assays above

CC(=O)Nc1ccc2c(c1)Cc1cc(NC(C)=O)ccc1-2
not listed: [14] | [15]
inactive: all other assays above

COC(=O)CCCC(=O)OC
not listed: [13] | [17]
inactive: all other assays above

C/C=C/c1ccc(OCC)c(O)c1
not listed: [13] | [15]
inactive: all other assays above

COC(=O)[C@H](Cc1ccccc1)NC(=O)[C@@H](N)CC(=O)O (H-Asp-Phe-OMe)
not listed: [13]
inactive: all other assays above

CC(C)=CCCC(C)CCO (centres undefined)
not listed: [14] | [17]
inactive: all other assays above

C[Si](C)(C)O[Si](C)(C)C
not listed: [13]
inactive: all other assays above

CN(C)C
not listed: [13]
inactive: all other assays above

COc1ccc(Nc2ccccc2)c(C)c1
inactive and 21.1 µM (active): [12]
not listed: [18]
inactive: all other assays above

C=C(C)C(=O)OCCOC(=O)C(=C)C
not listed: [17]
inactive: all other assays above

O=C1C(N(CO)C(=O)NCO)N(CO)C(=O)N1CO (centres undefined)
not listed: [13] | [17]
inactive: all other assays above

Cc1ccc(C)c(C)c1
not listed: [14] | [17]
inactive: all other assays above

Cc1ccc(Cl)cc1
not listed: [19]
inactive: all other assays above
